Experimental data as given in PubChem BioAssay (NCATS).
Records with an inconclusive call do not appear. Where a call stands in place of a potency, no number is given. The source made the active and inactive calls. Unless noted, calls come from the whole dose curve; as a rule, active = well fitted curve in the direction sought with a large enough effect; inconclusive = small, poorly fitted or top-dose-only effect, or another doubt; inactive = no such curve, though single readings can be large; an effect the other way counts as inactive or inconclusive.

Tests used:
[1] = qHTS assay for measurement of the activity of small molecule inhibitors on Zika virus induced Caspase-3 activity in human iPSC derived neural progenitor cells (hNPCs) (AID 1224857); note: nearly all actives have a fitted effect of over 65% in size
Outline: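 hNPCs seeded 350 cells/well, cultured 16–20 h; compounds added 1 h before ZIKV (2 FFU/cell), 37 C 6 h. Caspase-Glo 3/7 luminescence after 30 min RT; % inhibition from induction scaled to uninfected (0%) and infected (100%) wells.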

[2] = qHTS assay for measurement of the activity of small molecule inhibitors on Zika virus induced Caspase-3 activity in human astrocytoma cells (AID 1224859)
Outline: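 Luminescence read-out (Caspase-Glo 3/7, 30 min RT) of caspase activity in SNB-19 cells infected 6 h with ZIKV, 2 FFU/cell, after 1 h compound pretreatment; % inhibition from induction normalised to uninfected (0%) and infected (100%) wells.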

[3] = Natriuretic polypeptide receptor (hNpr1) antagonism - Pilot counterscreen GloSensor control cell line (AID 1347045; calls by dose curve; note: potency is the fitted concentration of half-maximal effect)
Outline: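 HEK293 cGMP GloSensor cells preloaded 2 h with 2% GloSensor reagent, then compound 30 min before baseline luminescence read. Stimulated with 50 uM sodium nitroprusside, 20 min at room temperature, then read again; counterscreen for Npr1 antagonism.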

[4] = biological target: Atrial natriuretic peptide receptor 1 (Homo sapiens) (UniProt P16066); assay: Natriuretic polypeptide receptor (hNpr1) antagonism - Pilot screen (AID 1347049; calls by dose curve;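 note: agonist-evoked cGMP luminescence read 20 min after hNppA addition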; note: potency is the fitted concentration of half-maximal effect)
Outline: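 Readout is cGMP-driven firefly luciferase luminescence in HEK293 cells carrying hNpr1 and a PDE5-domain GloSensor, read before and 20 min after 0.1 nM hNppA stimulation. Cells had 2% substrate reagent for 2 h and test compound for 30 min.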

[5] = biological target: Atrial natriuretic peptide receptor 2 (Homo sapiens) (UniProt P20594); assay: Natriuretic polypeptide receptor (hNpr2) antagonism - Pilot subtype selectivity assay (AID 1347050; calls by dose curve; note: potency is the fitted concentration of half-maximal effect)
Outline: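 Pilot selectivity screen against hNpr2: HEK293 cGMP-sensor cells are treated with LOPAC1280 compounds, then with hNppC peptide at 1 nM final. The cGMP-driven luminescence change over 20 min at room temperature is the read-out.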

[6] = NS1 protein of Zika virus - qHTS assay to identify small molecule inhibitors in human HEK 293 cells (AID 1347053); note: nearly all actives have a fitted effect of over 55% in size
Outline: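 Following 20 h seeding, HEK 293 cells took compound, then 1 h later ZIKV MR766 (MOI = 0.5). Incubation ran 24 h at 37 C before TR-FRET detection of NS1; a drop in signal indicates inhibition.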

[7] = biological target: T1, Tyrosine-protein phosphatase non-receptor type substrate 1 (Homo sapiens) + Leukocyte surface antigen CD47 (Homo sapiens) (UniProt P78324+Q08722); assay: CD47-SIRPalpha protein protein interaction - LANCE assay qHTS validation (AID 1347057; active = well fitted curve in the direction sought with a large enough effect in the signal ratio, with a control signal flat, not every such curve was filed as active; the % refers to the signal ratio)
Outline: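 First, His-tagged CD47 and Eu-labelled anti-His antibody met the compound for 30 min; next, site-specifically biotinylated SIRPalpha was added for 30 min; finally streptavidin-APC was added before reading the TR-FRET ratio.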

[8] = biological target: T1, Tyrosine-protein phosphatase non-receptor type substrate 1 (Homo sapiens) + Leukocyte surface antigen CD47 (Homo sapiens); assay: CD47-SIRPalpha protein protein interaction - HTRF assay qHTS validation (AID 1347058; active = well fitted curve in the direction sought with a large enough effect in the signal ratio, not every such curve was filed as active; the % refers to the signal ratio;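 note: recombinant soluble extracellular CD47 with His tag and biotinylated SIRPalpha domains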)
Outline: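 TR-FRET read (Ch1/Ch2 ratio) of soluble extracellular CD47 and Avi-biotinylated SIRPalpha domains in PBS pH 7.4 with 0.05% IGEPAL; 7-point compound titration. Sequential 30 min room-temperature steps; non-biotinylated SIRPalpha as control inhibitor.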

[9] = qHTS profiling for inhibitors of Plasmodium falciparum (3D7) proliferation (AID 743322);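 note: infected erythrocytes exposed to compound for 72 h before lysis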; conditions: P. falciparum 3D7 proliferation; at 28.7 µM (top of the series)
Outline: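 Erythrocytes infected with P. falciparum (0.3% parasitemia, 2.5% hematocrit) incubated with compounds 72 h at 37 C, 5% CO2. Lysis with saponin/Triton buffer containing SYBR Green I, overnight at room temperature in the dark; DNA fluorescence (485/535 nm) normalised to 0.29 uM artemisinin and DMSO.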

[10] = qHTS profiling for inhibitors of Plasmodium falciparum (DD2) proliferation (AID 743323; call rule not given here); conditions: lower = more inhibition; at 28.7 µM (top of the series)
Outline: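 1536-well qHTS; infected RBCs 0.3% parasitemia/2.5% Hct final; cpd 72 h 37 C 5% CO2; lysis buffer + SYBR Green I, o/n RT dark; FI 485/535; norm. to 0.29 uM artemisinin and DMSO, plate-stack corrected.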

[11] = qHTS profiling for inhibitors of Plasmodium falciparum (HB3) proliferation (AID 743324); conditions: Plasmodium falciparum HB3 blood-stage proliferation; at 28.7 µM (top of the series)
Outline: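 P. falciparum HB3 grown in erythrocytes (0.3% parasitemia, 2.5% hematocrit final) with compound for 72 h at 37 C, 5% CO2. Parasite DNA detected by SYBR Green after saponin/triton lysis overnight; normalized to 0.29 uM artemisinin and DMSO.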

Atrial natriuretic peptide receptor 2 (Homo sapiens), sequence (P20594 whole entry, looked up): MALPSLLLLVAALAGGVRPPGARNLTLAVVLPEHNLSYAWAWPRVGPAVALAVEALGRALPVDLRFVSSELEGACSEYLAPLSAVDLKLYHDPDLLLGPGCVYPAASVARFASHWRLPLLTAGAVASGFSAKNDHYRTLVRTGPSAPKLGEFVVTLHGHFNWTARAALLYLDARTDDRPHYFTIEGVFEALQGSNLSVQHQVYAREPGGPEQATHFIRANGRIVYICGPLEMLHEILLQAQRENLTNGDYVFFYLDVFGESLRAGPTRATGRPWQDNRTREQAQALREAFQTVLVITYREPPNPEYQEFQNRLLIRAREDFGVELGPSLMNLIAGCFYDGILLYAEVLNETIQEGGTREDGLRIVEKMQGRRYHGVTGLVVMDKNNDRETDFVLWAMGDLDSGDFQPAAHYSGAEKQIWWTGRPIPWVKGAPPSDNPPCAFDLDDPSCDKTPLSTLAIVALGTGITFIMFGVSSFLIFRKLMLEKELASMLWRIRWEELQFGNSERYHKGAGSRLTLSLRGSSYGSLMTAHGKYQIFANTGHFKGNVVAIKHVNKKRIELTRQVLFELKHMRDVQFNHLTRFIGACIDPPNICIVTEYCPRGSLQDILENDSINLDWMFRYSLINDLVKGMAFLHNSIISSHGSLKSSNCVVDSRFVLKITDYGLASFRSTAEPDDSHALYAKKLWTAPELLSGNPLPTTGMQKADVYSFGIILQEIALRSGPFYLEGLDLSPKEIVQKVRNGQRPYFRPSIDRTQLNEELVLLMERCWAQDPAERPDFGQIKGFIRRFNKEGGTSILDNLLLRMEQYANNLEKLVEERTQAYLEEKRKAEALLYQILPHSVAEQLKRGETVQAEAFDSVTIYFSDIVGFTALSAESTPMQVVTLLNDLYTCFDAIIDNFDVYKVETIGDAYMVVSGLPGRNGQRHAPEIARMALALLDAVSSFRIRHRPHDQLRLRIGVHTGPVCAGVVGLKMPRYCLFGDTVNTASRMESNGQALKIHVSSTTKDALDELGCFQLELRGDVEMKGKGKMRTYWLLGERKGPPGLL
Atrial natriuretic peptide receptor 1 (Homo sapiens), sequence (P16066 whole entry, looked up): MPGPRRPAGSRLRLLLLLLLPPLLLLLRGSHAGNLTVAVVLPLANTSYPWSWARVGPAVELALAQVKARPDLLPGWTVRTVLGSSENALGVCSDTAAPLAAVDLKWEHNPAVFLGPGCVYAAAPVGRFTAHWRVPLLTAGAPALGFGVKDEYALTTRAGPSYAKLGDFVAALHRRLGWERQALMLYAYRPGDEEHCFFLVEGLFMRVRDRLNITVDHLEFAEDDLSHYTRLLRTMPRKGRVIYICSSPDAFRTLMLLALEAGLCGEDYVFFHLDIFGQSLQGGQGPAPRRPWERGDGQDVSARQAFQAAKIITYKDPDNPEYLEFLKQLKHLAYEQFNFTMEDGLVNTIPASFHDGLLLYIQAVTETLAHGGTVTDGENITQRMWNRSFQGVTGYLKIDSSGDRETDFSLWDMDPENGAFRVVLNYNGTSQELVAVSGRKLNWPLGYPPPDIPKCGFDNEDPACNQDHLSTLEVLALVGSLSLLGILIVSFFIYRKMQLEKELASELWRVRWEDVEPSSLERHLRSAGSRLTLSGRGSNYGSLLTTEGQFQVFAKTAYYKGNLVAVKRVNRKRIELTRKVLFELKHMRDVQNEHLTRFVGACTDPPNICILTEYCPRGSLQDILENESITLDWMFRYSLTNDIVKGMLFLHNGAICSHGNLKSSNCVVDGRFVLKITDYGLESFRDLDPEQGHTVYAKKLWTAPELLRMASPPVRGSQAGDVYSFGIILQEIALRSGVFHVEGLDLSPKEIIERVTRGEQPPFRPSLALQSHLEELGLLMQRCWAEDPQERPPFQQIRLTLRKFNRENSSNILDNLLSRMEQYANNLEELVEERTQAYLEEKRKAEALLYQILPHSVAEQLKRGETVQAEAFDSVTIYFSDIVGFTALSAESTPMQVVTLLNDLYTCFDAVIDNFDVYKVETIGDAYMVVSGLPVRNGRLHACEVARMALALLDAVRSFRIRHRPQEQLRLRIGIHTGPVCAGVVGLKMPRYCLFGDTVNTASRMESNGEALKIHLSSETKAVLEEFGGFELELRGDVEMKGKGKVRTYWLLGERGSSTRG
T1 sequence (P78324 whole entry, looked up): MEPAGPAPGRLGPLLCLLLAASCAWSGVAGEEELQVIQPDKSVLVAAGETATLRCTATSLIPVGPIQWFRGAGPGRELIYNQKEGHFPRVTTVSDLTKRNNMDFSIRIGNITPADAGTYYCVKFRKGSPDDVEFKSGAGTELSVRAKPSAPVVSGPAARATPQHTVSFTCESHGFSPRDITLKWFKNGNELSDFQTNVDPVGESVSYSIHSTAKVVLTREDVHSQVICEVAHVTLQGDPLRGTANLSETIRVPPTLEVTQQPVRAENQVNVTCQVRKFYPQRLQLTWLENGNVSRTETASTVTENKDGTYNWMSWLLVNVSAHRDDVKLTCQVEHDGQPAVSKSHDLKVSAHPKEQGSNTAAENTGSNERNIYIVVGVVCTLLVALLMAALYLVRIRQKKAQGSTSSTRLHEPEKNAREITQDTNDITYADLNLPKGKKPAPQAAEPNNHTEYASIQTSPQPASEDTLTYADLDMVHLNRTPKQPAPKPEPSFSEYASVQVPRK
T1 sequence (Q08722 whole entry, looked up): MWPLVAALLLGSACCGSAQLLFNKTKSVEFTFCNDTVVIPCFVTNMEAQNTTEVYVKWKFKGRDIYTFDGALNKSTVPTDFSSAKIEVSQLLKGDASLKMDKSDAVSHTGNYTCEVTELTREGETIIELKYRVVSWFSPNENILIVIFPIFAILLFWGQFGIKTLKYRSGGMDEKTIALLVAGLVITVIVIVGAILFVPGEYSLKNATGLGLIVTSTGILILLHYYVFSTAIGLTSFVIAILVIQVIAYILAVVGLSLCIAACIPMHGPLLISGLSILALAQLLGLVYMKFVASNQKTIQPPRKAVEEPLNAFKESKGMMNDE

Compound | Potency [1] | outcome [2] | Potency [3] | Potency [4] | Potency [5] | outcome [6] | Potency [7] | outcome [8] | remaining parasite growth % (stronger effect = lower value) [9] [%] | activity, percent of control [10] [%] | remaining proliferation (% of control), lower = more inhibition [11] [%]
CCCN(CCC)[C@H]1CCc2c(F)ccc(O)c2C1 | inactive | inactive | inactive | inactive | inactive | inactive | inactive | inactive |  |  | 
CC(C)CC(NP(=O)(O)O[C@@H]1O[C@@H](C)[C@H](O)[C@@H](O)[C@H]1O)C(=O)NC(Cc1c[nH]c2ccccc12)C(=O)O (stereo not given in full) | inactive |  |  |  |  |  |  |  |  |  | 
COc1ccc2c(c1O)-c1cccc3c1[C@@H](C2)N(C)CC3 | inactive | inactive | inactive | inactive | inactive | inactive |  |  |  |  | 
O=[N+]([O-])c1cc(O)c(O)c([N+](=O)[O-])c1 | inactive | inactive | inactive | inactive | inactive | inactive | inactive |  |  |  | 
Cc1sc2ccccc2c1CC1=NCCN1 | inactive | inactive | inactive | inactive | inactive | inactive | inactive |  |  |  | 
O=C1CC[C@@]2(O)C3Cc4ccc(O)c5c4C2(CCN3CC2CC2)[C@H]1O5 (stereo not given in full) | inactive | inactive | inactive | inactive | inactive | inactive | inactive | inactive |  |  | 
CCCn1c(=O)c2[nH]c(C3CCCC3)nc2n(CCCOC(=O)c2ccc(S(=O)(=O)F)cc2)c1=O | inactive | inactive | inactive |  | inactive | inactive | inactive | inactive |  |  | 
NNC(=O)c1ccc(O)cc1 | inactive | inactive | inactive | inactive | inactive |  | inactive | inactive |  |  | 
OCc1cnc[nH]1 | inactive | inactive | inactive | inactive | inactive | inactive | inactive | inactive |  |  | 
CCCN1CC[C@@H]2c3cc(O)ccc3CC[C@@H]21 | inactive | inactive | inactive | inactive | inactive | inactive | inactive | inactive |  |  | 
C[N+](C)(C)CCOC(=O)CBr | inactive | inactive | inactive | inactive | inactive | inactive | inactive | inactive |  |  | 
NC(=O)COc1c(F)cc(SCCNS(=O)(=O)c2ccccc2)cc1F | inactive | inactive |  | inactive | inactive | inactive | inactive | inactive |  |  | 
CNc1ccc2oc(C[C@H]3O[C@@]4(CC[C@H]3C)O[C@H]([C@H](C)C(=O)c3ccc[nH]3)[C@H](C)C[C@H]4C)nc2c1C(=O)O | inactive | inactive |  | inactive | inactive |  | inactive | inactive |  |  | 
C[N+](C)(C)CC#CCN1CCCC1=O | inactive | inactive | inactive | inactive | inactive | inactive |  | inactive |  |  | 
Cc1o[nH]c(=O)c1CC(N)C(=O)O (stereo not given) | inactive | inactive |  | inactive | inactive | inactive | inactive | inactive |  |  | 
C#CCN[C@H](C)Cc1ccccc1 | inactive | inactive | inactive |  | inactive | inactive | inactive | inactive |  |  | 
CC1(C(=O)O)C2CCC(O2)C1(C)C(=O)O (stereo not given) | inactive | inactive |  | inactive | inactive |  | inactive | inactive |  |  | 
C[C@]12Cc3cn4c(nc3C=C1CCC1C2CC[C@@]2(C)[C@H]1CC[C@@]2(O)C#N)nc1ccccc14 (stereo not given in full) | inactive | inactive |  |  |  | inactive | inactive |  |  |  | 
CC(C)(C)c1cc(C=C(C#N)C#N)cc(C(C)(C)C)c1O | inactive | inactive | 131 nM (active) | 301 nM (active) | 414 nM (active) |  | inactive | inactive |  |  | 
CO[C@H]1CC=C2CCN3CCC4=C(CC(=O)OC4)[C@]23C1 | inactive | inactive |  | inactive | inactive | inactive | inactive | inactive |  |  | 
CN(C(=O)Cc1ccc(Cl)c(Cl)c1)C(CN1CCCC1)c1cccc(OCC(=O)O)c1 (stereo not given) | inactive | inactive |  | inactive | inactive | inactive | inactive | inactive |  |  | 
CC(N)Cc1c[nH]c2ccc(O)cc12 (stereo not given) | inactive | inactive | inactive | inactive | inactive | inactive | inactive | inactive |  |  | 
C=CCN1CCC23c4c5ccc(O)c4O[C@H]2C(=O)CC[C@@]3(O)C1C5 (stereo not given in full) | inactive | inactive |  | inactive | inactive | inactive | inactive | inactive |  |  | 
NC(C(=O)O)c1cc(=O)[nH]o1 (stereo not given) | inactive | inactive |  | inactive | inactive | inactive | inactive |  |  |  | 
C[N+]1(C)CCc2cc3c(cc2[C@H]1[C@@H]1OC(=O)c2c1ccc1c2OCO1)OCO3 | inactive | inactive |  | inactive | inactive | inactive | inactive | inactive |  |  | 
CCCN(CCC)CCc1ccc(O)c(O)c1 | inactive | inactive | inactive | inactive | inactive | inactive | inactive | inactive |  |  | 
CCCN(CCC)[C@@H]1CCc2cccc(O)c2C1 | inactive | inactive | inactive |  | inactive | inactive | inactive | inactive |  |  | 
CC(=O)c1c(O)c(C)c(O)c(Cc2c(O)c3c(c(C(=O)/C=C/c4ccccc4)c2O)OC(C)(C)C=C3)c1O | inactive | inactive |  | inactive |  |  | inactive |  | -0.946 | -0.827 | -2.57
